From PubChem BioAssay AID2014 (Sanford-Burnham Center for Chemical Genomics, 2009)
The campaign covered roughly 290,000 compounds. About 3,000 (1%) were called active. No rule for the calls is given here. The full list was thinned out, with actives kept by preference.

Biological target: Polyadenylate-binding protein 1 (Homo sapiens) (UniProt P11940)
Assay: blockers of PABP interaction with poly(A) – biochemical, fluorescence polarization, uHTS, primary screen (AID 2014);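 also: calls also rest on retests at 20 µM and on dose response follow-up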
Conditions: PABP-poly(A) RNA binding, stronger effect = higher value

Sequence of Polyadenylate-binding protein 1 (Homo sapiens) (P11940 whole entry, looked up): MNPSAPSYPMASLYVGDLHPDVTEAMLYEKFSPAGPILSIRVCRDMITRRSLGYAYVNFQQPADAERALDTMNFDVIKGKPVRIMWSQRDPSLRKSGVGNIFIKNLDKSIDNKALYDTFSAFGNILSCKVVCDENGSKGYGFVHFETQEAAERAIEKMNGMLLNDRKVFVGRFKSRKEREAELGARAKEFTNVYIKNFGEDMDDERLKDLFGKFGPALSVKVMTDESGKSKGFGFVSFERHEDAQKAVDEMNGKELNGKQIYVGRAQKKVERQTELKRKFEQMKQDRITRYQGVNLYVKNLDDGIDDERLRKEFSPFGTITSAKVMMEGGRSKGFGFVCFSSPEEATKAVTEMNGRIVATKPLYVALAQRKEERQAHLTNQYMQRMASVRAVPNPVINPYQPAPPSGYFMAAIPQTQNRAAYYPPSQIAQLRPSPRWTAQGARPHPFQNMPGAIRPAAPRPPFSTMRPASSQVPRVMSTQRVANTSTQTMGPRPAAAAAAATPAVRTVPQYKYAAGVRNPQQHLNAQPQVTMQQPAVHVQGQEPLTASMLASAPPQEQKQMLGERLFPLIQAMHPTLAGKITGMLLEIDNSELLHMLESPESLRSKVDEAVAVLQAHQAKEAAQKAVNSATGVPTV

SMILES | inhibition (at 35 µM) | inhibition (confirmation repeats, at 20 µM) [%]
O=C(CCCN1C(=O)/C(=C/c2ccco2)SC1=S)Nc1ccccc1 | 17.5% (active) | 52.5
COc1ccccc1NC(=O)c1cc(N2C(=O)C3C4CCC(C4)C3C2=O)ccc1Cl (configuration not stated) | 1.6% (inactive) | –
CC(NC(=O)CCCC1CCCCC1)c1ccc(S(N)(=O)=O)cc1 (configuration not stated) | -0.5% (inactive) | –
Cc1nc2c(c(=O)n1Cc1ccco1)c1nc3ccccc3nc1n2Cc1ccccc1 | 57.3% (active) | –
COc1ccc(NS(=O)(=O)c2cc(NC(=O)/C=C/c3cc(OC)c(OC)c(OC)c3)ccc2N2CCCCC2)cc1 | -9.8% (inactive) | –
COc1cccc(Nc2ncccc2C(=O)O)c1 | 11.9% (inactive) | –
O=C(CC(=O)Nc1ccc(Cl)c(Cl)c1)N/N=C/c1ccc(O)cc1 | 51.1% (active) | 59.9
COC(=O)/C=C\C(=O)Nc1cccc([N+](=O)[O-])c1 | 9.4% (inactive) | –
CCOC(=O)C1=C(C)NC(=S)NC1c1cccs1 (configuration not stated) | 3.2% (inactive) | –
COCc1cc(=O)n2[nH]c(C)c(-c3ccccc3)c2n1 | 8.4% (inactive) | –
CCN(C(=O)CSc1nnc(-c2ccncc2)o1)c1ccccc1 | -2.5% (inactive) | –
Cc1cc(=O)oc(C)c1C(=O)NCCN(C)Cc1ccccc1 | -13.8% (inactive) | –
COc1cc([C@H](Cc2ccccc2)NC(C)=O)oc(=O)c1 | 76.2% (active) | –
CC(C)Cc1nnc(NC(=O)CCc2ccccc2)s1 | -7.4% (inactive) | –
CCOC(=O)CNC(=O)CSc1nc2cccnc2n1CC | 23.1% (inactive) | –
CN1/C(=C\C=C2\N=C(c3ccc(F)cc3)OC2=O)C(C)(C)c2ccccc21 | 120% (active) | 105
COc1ccc(NS(=O)(=O)c2cc(NC(=O)C3CCCCC3)ccc2N2CCOCC2)cc1 | 67.6% (active) | 92.5
CCn1cc(C(=O)N2CC(C)CC(C)C2)c(=O)c2cc(S(=O)(=O)N3CCCC3)ccc21 (configuration not stated) | -11.3% (inactive) | –
Cc1ccc(Cc2cnc(N)s2)o1 | 47.2% (active) | 56.6
CCOC(=O)[C@@H]1[C@H]2COc3cc(OC)ccc3[C@@H]2N2C(=O)N(c3cccc(C)c3)C(=O)[C@@]12C | 7.6% (inactive) | –
CS(=O)(=O)c1sc2nc(-c3ccccc3)cc(-c3ccccc3)c2c1N | 117% (active) | –
COc1cc(OC)cc(C(=O)NCCSCc2ccc(Cl)cc2)c1 | -3.9% (inactive) | –
Fc1cc(F)c2nc(Nc3nc4c(F)cccc4s3)sc2c1 | 0.5% (inactive) | –
Cn1cc(CNC(=O)c2ccc(OC3CCN(Cc4ccccn4)CC3)cc2)cn1 | 9.6% (inactive) | –

SMILES | inhibition (at 35 µM) | inhibition (confirmation repeats, at 20 µM) [%]
O=C(NCCCn1ccnc1)C(=O)NCC1OCCN1S(=O)(=O)c1cc(F)ccc1F (configuration not stated) | 58.4% (active) | –
O=C(CCCN1C(=O)/C(=C/c2ccccc2)SC1=S)Nc1ccc(O)cc1 | -7.7% (inactive) | –
Cc1ccc(C(=O)COC(=O)CCN2C(=O)C3C4CCC(C4)C3C2=O)cc1C (configuration not stated) | -12.4% (inactive) | –
Cc1ccnc(N2C(=O)c3ccc([N+](=O)[O-])cc3C2=O)c1 | 47.5% (inactive) | –
Cc1ccc(OCC(=O)NC(C)c2ccccc2)c([N+](=O)[O-])n1 (configuration not stated) | 51.1% (inactive) | -6.6
CS(=O)(=O)NCc1ccc(C(=O)NCc2ccccc2)cc1 | 48.1% (inactive) | –
COc1ccc(O)c(C(=O)c2cnc3c(c2)c(-c2ccc(F)cc2)c(C#N)c(=O)n3C)c1 | 7.5% (inactive) | –
Cc1ccccc1NC(=O)CN1C(=O)N/C(=C\c2cccn2-c2cccc(C(=O)O)c2)C1=O | 82.4% (inactive) | 24.9
Brc1ccc(CSc2ccc(-c3ccco3)nn2)cc1 | -6.1% (inactive) | 5.9
Cc1ccccc1-n1cc(CNC(=O)C2CCC(=O)N(C3CC3)C2)cn1 (configuration not stated) | -10.9% (inactive) | –
COc1ccc(-n2c(-c3ccc(OC)c(OC)c3)n[nH]c2=S)cc1 | 4.9% (inactive) | –
O=C(CCc1c[nH]c2ccccc12)NCCOc1ccccc1 | 3.3% (inactive) | –
COc1ccc(OC)c(-n2c(-c3ccn[nH]3)n[nH]c2=S)c1 | -4.8% (inactive) | –
COCC(=O)N1CCc2ccc(NC(=O)c3ccccc3Cl)cc2C1 | 9.8% (inactive) | –
Cc1cccc(N2CCN(C(=O)/C=C/c3ccco3)CC2)c1C | -10.7% (active) | 96.7
C/C(=C\c1ccco1)C1Nc2cccc3cccc(c23)N1 | 116% (active) | –
CCOC(=O)C1(Cc2cccc(OC)c2)CCCN(C(=O)CCSC)C1 (configuration not stated) | 15.2% (inactive) | –
CCC1S/C(=N/N=C/c2ccco2)NC1=O (configuration not stated) | -11% (inactive) | –
O=C(/C=C/c1ccc([N+](=O)[O-])o1)NNC(=O)c1ccc(F)cc1 | 8.2% (inactive) | –
O=C(Cc1ccccc1)n1nc(-c2ccccc2)nc1NCc1ccco1 | -0.2% (inactive) | –
COc1ccc(-c2csc(Nc3ccc(O)cc3)n2)cc1 | 6.1% (inactive) | –
O=C(CSc1ccc(-c2ccco2)nn1)Nc1cccc(F)c1 | -7.4% (inactive) | –
Cc1cccc(OC(C)C(=O)N2CCc3ccccc3C2)c1 (configuration not stated) | -5.4% (inactive) | –
CN1/C(=C\C(=O)c2cccnc2Cl)C(C)(C)c2ccccc21 | -4.7% (inactive) | –

SMILES | inhibition (at 35 µM) | inhibition (confirmation repeats, at 20 µM) [%]
Cn1c(=O)n(Cc2ccco2)c(=N)c2c3c(sc21)CCCC3 | 8.4% (inactive) | –
O=C(Nc1ccccc1)/C(=C\c1ccco1)NC(=O)c1ccco1 | 14.9% (inactive) | –
CCc1nnc(NC(=O)Cc2cccs2)s1 | 10.4% (inactive) | –
CCOC(=O)CC1COCCN1C(=O)c1cc(COc2ccc(F)c(F)c2)on1 (configuration not stated) | 1.8% (inactive) | –
COc1ccccc1NC(=O)CSc1nnc(C)n1CC1CCCO1 (configuration not stated) | 9.2% (inactive) | –
CCOC(=O)N1CCN(C(=O)COCc2cc(-c3ccc4c(c3)OCO4)on2)CC1 | 3.8% (inactive) | –
Cc1cc(NC(=O)CN2CCCC(C)C2)n(-c2nc3ccccc3s2)n1 (configuration not stated) | 5.3% (inactive) | –
Cc1cc(/C=C2/SC(=O)N(CC(=O)N3CCCC3)C2=O)c(C)n1C | 19.7% (inactive) | –
Cc1cc(C)c(C(N)=O)c(Cl)n1 | 74.6% (active) | 79.1
Cc1cccc(NC(=O)c2sc3nc(N4CCOCC4)c4c(c3c2N)CCCC4)c1 | 4.1% (inactive) | –
Cc1cccnc1CC(C)NC(=O)c1cc(COc2cncc(Cl)c2)on1 (configuration not stated) | -0.2% (inactive) | –
O=C(Nc1cccc([N+](=O)[O-])c1)N1CCc2ccccc2C1 | -6.2% (inactive) | –
COc1ccc(C(=O)NCCSc2ccccc2C)cc1 | 1.1% (inactive) | –
Cc1ccc(-n2ncc3c2CC(C)(C)CC3NC(=O)CCc2cnn(C)c2)cc1 (configuration not stated) | 54.6% (inactive) | 27.1
O=S(=O)(c1ccc(Br)cc1)N1CCC(c2nc3ccccc3[nH]2)CC1 | 3.9% (inactive) | –
CN(C(=O)COC(=O)c1nc(Cl)ccc1Cl)C1CCS(=O)(=O)C1 (configuration not stated) | 1.3% (inactive) | –
CC(C)c1ccc(C(=O)NCCCc2ccccc2)cc1 | -0.9% (inactive) | –
O=C(CSCc1ccccc1)N1CCc2ccccc21 | 2.2% (inactive) | –
Cc1ccc(Cn2c(C)nc3c(c2=O)c2nc4ccccc4nc2n3Cc2ccco2)cc1 | 17.9% (inactive) | –
O=C(NCCc1ccc(Cl)cc1)C1CCCN1C(=O)NCc1ccccc1 (configuration not stated) | -1.3% (inactive) | –
CN(C(=O)c1ccno1)c1nnc(-c2cccnc2)s1 | 12% (inactive) | –
O=C(N/N=C/c1ccc(OCc2ccccc2)cc1)c1ccc(O)cc1 | -15.7% (inactive) | –
O=C(CSc1ncccn1)N1CCCC1 | 9.6% (inactive) | –
Cc1cc(C)c2c(-c3ccc(F)cc3)c(C#N)c(=O)n(C)c2n1 | -5.1% (inactive) | –

SMILES | inhibition (at 35 µM) | inhibition (confirmation repeats, at 20 µM) [%]
O=C1CCCC(O)=C1N=Nc1ccc2ncsc2c1 | -16.7% (active) | 53.4
COc1cc(NC(=O)c2ccc(-c3csc(C)n3)cc2)c(OC)cc1Cl | 7.9% (inactive) | –
Cc1ccc(C)n1C(Cc1ccccc1)C(=O)O (configuration not stated) | 69.6% (active) | –
O=c1ccn(Cc2ccccc2Cl)cc1 | 7.8% (inactive) | –
CCn1c(=S)sc2c(=O)n(CC(=O)Nc3ccc(OC)cc3)c(C)nc21 | -6.5% (inactive) | –
CSc1ncc(C(=O)NCCCc2ccccc2)c(C)n1 | -4.6% (inactive) | –
O=C(CNC(=O)c1ccc(Br)o1)NCC1CCCO1 (configuration not stated) | -3.6% (inactive) | –
O=C(CN(c1ccc2c(c1)OCCO2)S(=O)(=O)c1ccccc1)Nc1ccc2c(c1)OCO2 | -3.5% (inactive) | –
CCN1CCN(CCNC(=O)c2ccc3c(c2)NC(=O)/C(=C\c2ccc(OC)c(OC)c2)S3)CC1 | 6.5% (inactive) | –
Cc1cc(=O)n2[nH]c(-c3cccc(Cl)c3)cc2n1 | 1.6% (inactive) | –
Cc1nnc(N(Cc2ccco2)C(=O)c2ccno2)s1 | 68.4% (active) | –
CCOCCc1nn2c(=O)cc(CSCC(=O)Nc3cccc(C)c3C)nc2s1 | 8.3% (inactive) | –
Cc1cc(C)n(CCC(=O)N2CCN(S(=O)(=O)c3ccc(C)c(C)c3)CC2)n1 | -7.6% (inactive) | –
Cc1ccc(C(=O)NC2CCN(C(=O)Nc3ccc(F)cc3)CC2)cc1 | 10.6% (inactive) | –
COc1cc(C(F)(F)F)c(C(=O)N(C)c2ccc(Cl)cc2)cn1 | -5.6% (inactive) | –
NC(=O)c1c(NC(=O)CSc2nnc(-c3ccco3)n2N)sc2c1CCCC2 | 43.3% (active) | 90.6
CCOc1ccc(-n2cnnn2)cc1S(=O)(=O)N1CCC(C)CC1C (configuration not stated) | 74.4% (active) | 87.6
CN1CCCC(OC(=O)COc2ccc(Br)cc2)C1 (configuration not stated) | 0.4% (active) | 55
Cc1ccc(N(Cc2cc(=O)[nH]c3ccccc23)C(=O)CCl)cc1 | 3% (inactive) | –
CC(C)(O)C#Cc1ccc(CN2CCC(CO)(CCc3ccccc3)CC2)cc1 | -2.8% (inactive) | –
O=C(/C=C/c1ccco1)NC(=S)N1CCCCC1 | 1.1% (inactive) | –
O=c1[nH]c(SCc2ccccc2)nnc1-c1ccccc1 | 62.5% (inactive) | -3.1
O=C(Nc1cccnc1Cl)c1cc(-c2ccccc2O)on1 | -6.2% (inactive) | –
O=c1[nH]c(=S)[nH]c2[nH]c(=S)[nH]c12 | 91.1% (active) | –
